The supplement of paper PMC13380429
Structures can show the parent of a compound that is named as a salt. Unmarked numbers belong to inactive results.

Tested on: Vero E6 infected with SARS-CoV-2
Assay: inhibition of SARS-CoV-2 cytopathic effect; higher = more antiviral protection, active = above 15
Details: 48 h

| SMILES | inhibition of SARS-CoV-2 cytopathic effect (1 nM) | inhibition of SARS-CoV-2 cytopathic effect (8.33 nM) | inhibition of SARS-CoV-2 cytopathic effect (100 nM) | inhibition of SARS-CoV-2 cytopathic effect (833.33 nM) | inhibition of SARS-CoV-2 cytopathic effect (10000 nM) |
| --- | --- | --- | --- | --- | --- |
| CNCC[C@H](Oc1cccc2ccccc12)c1cccs1 [duloxetine] | -2.53% | -0.71% | 0.92% | -2.04% | -6.87% |
| CC(=O)OCC(=O)[C@@]12OC(C)(C)O[C@@H]1C[C@H]1[C@@H]3C[C@H](F)C4=CC(=O)C=C[C@]4(C)[C@@]3(F)[C@@H](O)C[C@@]12C [fluocinonide] | 0.75% | -0.105% | 0.48% | 0.035% | -1.54% |
| COCCOC(=O)C1=C(C)NC(C)=C(C(=O)OC/C=C/c2ccccc2)C1c1cccc([N+](=O)[O-])c1 (stereo not given) [cilnidipine] | -1.01% | -0.52% | 0.89% | 0.38% | 7.9% |
| Nc1nccc(-c2c(-c3ccc(F)cc3)ncn2C2CCCCC2)n1 | 3.7% | 3.92% | -2.24% | -0.2% | 1.35% |
| c1ccc2c(c1)CCC[C@H]2Nc1nc2ccccc2[nH]1 | 2.74% | 2.66% | 1.8% | -1.92% | -0.48% |
| Cc1cc(N2CCCCC2)nc2ccccc12 | -1.33% | 3.15% | -0.88% | 0.63% | 4.47% |
| Nc1ccc(F)cc1NC(=O)c1ccc(CNC(=O)/C=C/c2cccnc2)cc1 [chidamide] | 0.62% | 0.21% | -1.13% | 1.82% | -0.06% |
| C#Cc1cccc(Nc2ncnc3cc(OCCOC)c(OCCOC)cc23)c1 [erlotinib] | -0.8% | -0.26% | -1.96% | -4.63% | -14.6% |
| CCCCC/C=C\C/C=C\CCCCCCCC(=O)NCCCC(=O)O [GABA-linoleamide] | 0.87% | 4.17% | 1.92% | -0.22% | -0.15% |
| CON(C)C(=O)N1N=C(c2cc(F)ccc2F)S[C@@]1(CCCN)c1ccccc1 [filanesib] | -0.78% | -1.05% | -1.91% | -0.01% | -2.39% |
| CCCN[C@H]1CCc2nc(N)sc2C1 [pramipexole] | -2.43% | -0.27% | -3.37% | -2.16% | -1.54% |
| CC(=O)Nc1c(I)cc(I)c(C(=O)O)c1I [acetriazoic-acid] | -0.01% | 0.54% | -0.88% | 0.14% | -0.46% |
| CCCCCCCCCCCCCCCCCCO [octadecan-1-ol] | -0.16% | -0.19% | -2.3% | -2.63% | 2.04% |
| O=c1oc2cc(O)ccc2s1 [tioxolone] | 1.22% | -2.55% | -0.43% | -1.44% | -1.5% |
| Nc1cc2c3ccccc3ccc2c2ccccc12 [6-aminochrysene] | 1.36% | 2.29% | 2.99% | -3.94% | 1.34% |
| NC(=O)c1ccccc1O [salicylamide] | -0.95% | 2.62% | 5.65% | 3.83% | 0.13% |
| CCCCC(=O)O[C@H]1CC[C@H]2[C@@H]3CCc4cc(O)ccc4[C@H]3CC[C@]12C | -0.93% | 0.74% | -1.48% | -1.92% | -0.83% |
| CCCN1CCO[C@@H]2c3cc(O)ccc3OC[C@H]21 | -1.91% | -3.42% | 2.39% | -0.35% | -2.98% |
| CCOC(=O)[C@H](Cc1ccccc1)NC(=O)c1cc(Cl)c(OCCN2CCN(C)CC2)c(Cl)c1O | -1.93% | 1.91% | 0.81% | -1.07% | 2.79% |

| SMILES | inhibition of SARS-CoV-2 cytopathic effect (1 nM) | inhibition of SARS-CoV-2 cytopathic effect (8.33 nM) | inhibition of SARS-CoV-2 cytopathic effect (100 nM) | inhibition of SARS-CoV-2 cytopathic effect (833.33 nM) | inhibition of SARS-CoV-2 cytopathic effect (10000 nM) |
| --- | --- | --- | --- | --- | --- |
| CCCc1c(OCC(O)COc2ccc3c(=O)cc(C(=O)O)oc3c2CCC)ccc(C(C)=O)c1O (stereo not given) | 3.39% | -0.15% | 3.25% | 6.19% | 3.02% |
| COc1ccccc1CN[C@H]1CCCN[C@H]1c1ccccc1 | -0.59% | -1.96% | 2.38% | -1.82% | -3.19% |
| CC(=O)c1ccc2c(c1)N(CCCN1CCN(CCO)CC1)c1ccccc1S2 [acetophenazine] | 1.65% | 1.77% | 2.3% | 2.47% | 2.15% |
| O=C(CCc1ccncc1)NNC(=O)N1Cc2ccccc2Oc2ccc(Cl)cc21 | 1.3% | 1.11% | 1.69% | -0.24% | 5.24% |
| CN(C)CCNc1nc2cc(O)ccc2c2c1C(=O)c1ccccc1-2 | 0.16% | 1.19% | -1.3% | -7.91% | -23.6% |
| CCCCCCCCCCCCCCCCCCCCCCCCC(=O)O [pentacosanoic-acid] | -2.75% | -2.46% | -0.07% | -0.23% | -2.38% |
| N=C(N)NC(=O)c1nc(Cl)c(N)nc1N [amiloride] | 3.13% | 3.86% | 2.25% | 3.19% | 3.14% |
| CC(=O)O[C@H]1C[C@@H]2CC[C@@H]3[C@H](CC[C@@]4(C)[C@H]3C[C@H](N3CC[N+](C)(C)CC3)[C@@H]4OC(C)=O)[C@@]2(C)C[C@@H]1N1CC[N+](C)(C)CC1 [pipecuronium] | -1.2% | -0.41% | -0.11% | -1.81% | -1.58% |
| COc1ccc2nc3ccc(Cl)cc3c(SCCCN)c2c1 | 0.89% | 1% | 0.27% | 0.79% | 2.63% |
| CO[C@H]1C[C@H](O[C@H]2CC[C@@]3(C)[C@H](CC[C@@H]4[C@@H]3CC[C@]3(C)[C@@H](C5=CC(=O)OC5)[C@@H](OC(C)=O)C[C@]43O)C2)O[C@@H](C)[C@@H]1O [oleandrin] | -3.22% | -5.79% | -12.1% | -12.2% | -9.58% |
| CC[C@@H](C(=O)[C@@H](C)[C@@H](O)[C@H](C)[C@@H]1O[C@@H]([C@@H](CC)C(=O)O)CC[C@@H]1C)[C@H]1O[C@]2(C=C[C@@H](O)[C@]3(CC[C@@](C)([C@H]4CC[C@](O)(CC)[C@H](C)O4)O3)O2)[C@H](C)C[C@@H]1C [Salinomycin (Procoxacin)] | -2.73% | 0.16% | 4.82% | 50.9% (active) | 57% (active) |
| C[C@H](N)Cc1c[nH]cn1 [alpha-methylhistamine-dihydrobromide-(S)-(+)] | -0.195% | -0.765% | 8.02% | 1.26% | 2.96% |
| Nc1ccc(C(=O)O)cc1 [potassium-p-aminobenzoate] | -5.31% | -2.38% | -5.27% | -0.2% | -5% |
| NS(=O)(=O)c1cc(C2(O)NC(=O)c3ccccc32)ccc1Cl (stereo not given) [chlorthalidone] | -0.87% | -0.18% | 4.69% | -3.83% | -3.63% |
| NP(N)(=O)NC(=O)c1ccc(F)cc1 [flurofamide] | 3.53% | -1.42% | -1.3% | 0.9% | 5.62% |
| O=C1CCCC(=O)C1C(=O)c1ccc(C(F)(F)F)cc1[N+](=O)[O-] [nitisinone] | 0.39% | 0.93% | -0.21% | 0.01% | -1.34% |
| CCCC[C@H](NC(C)=O)C(=O)N[C@H]1CC(=O)NCCCC[C@@H](C(=O)O)NC(=O)[C@H](Cc2c[nH]c3ccccc23)NC(=O)[C@H](CCCNC(=N)N)NC(=O)[C@@H](Cc2ccccc2)NC(=O)[C@H](Cc2c[nH]cn2)NC1=O [bremelanotide] | 1.27% | -1.82% | -0.14% | -2.33% | 0.21% |
| CC[C@@H]([C@H](C)O)n1ncn(-c2ccc(N3CCN(c4ccc(OC[C@@H]5CO[C@@](Cn6cncn6)(c6ccc(F)cc6F)C5)cc4)CC3)cc2)c1=O [posaconazole] | 0.11% | 0.51% | 0.36% | 2.23% | -6.91% |
| Cc1cc(=O)oc2c(C=O)c(O)ccc12 | 0.13% | 2.74% | 1.64% | 2.83% | 6.12% |
